40 compounds from PubChem BioAssay (EPA / NIEHS) can be followed below.

Molecules are shown by their SMILES. Calls of active or inactive are those of the source. The calls were made as follows: active = hit-call score of the fitted dose curve at least 0.9, where 1 is the maximum; inactive = score below 0.9.

This assay in a line: ATG_E_Box_CIS: Attagene CIS-FACTORIAL HepG2 Assay for human Enhancer Box (E-box) (AID 2282936). The conditions noted are these: HepG2 E-box cis-reporter transcription, actives raise or lower the signal. The protocol: ATG_CIS is a cell-based, multiplexed-readout assay that uses HepG2, a human liver cell line, with measurements taken at 24 hours after chemical dosing in a 24-well plate.ATG_E_Box_CIS is one of 52 assay component(s) measured or calculated from the ATG_CIS assay. It is designed to make measurements of mRNA induction, a form of inducible reporter, as detected with fluorescence intensity signals by Reverse transcription polymerase chain reaction (RT-PCR) and Capillary electrophoresis technology.Data from the assay component ATG_E_Box_CIS was analyzed into 1 assay endpoint. This assay endpoint, ATG_E_Box_CIS, was analyzed with bidirectional fitting relative to DMSO as the negative control and baseline of activity. Using a type of inducible reporter, measures of mRNA for gain or loss-of-signal activity can be used to understand the reporter gene at the transcription factor-level as they relate to the gene USF1. Furthermore, this assay endpoint can be referred to as a primary readout, because this assay has produced multiple assay endpoints where this one serves a reporter gene function. To generalize the intended target to other relatable targets, this assay endpoint is annotated to the dna binding intended target family, where the subfamily is basic helix-loop-helix protein.
Human liver HepG2 cells are transiently transfected with multiple reporter transcription units (MRTUs) in 6-well plates using FuGene 6 reagent (Roche; 3 ml FuGene/1 mg DNA). The MRTU constructs are regulated by a cis-regulating element (promoter). […] A major difference between the CIS and TRANS system is that in CIS activities of endogenous TFs are measured, whereas the TRANS assay evaluates changes in activities of exogenous, chimeric NR-Gal4 proteins. […] At the end of 24 hour incubation, total RNA was isolated using TriZol reagent (Invitrogen). The isolated RNA is then reverse-transcribed using oligo(dT) primer and Mo-MLV reverse transcriptase (Invitrogen) with DNAse I (Ambion) treatment for 30 min. The one-tenth of the produced cDNA was amplified by PCR using Taq DNA polymerase (Invitrogen) and two reporter sequence-specific primers. The PCR products were fluorescently labeled by primer extension with 6-arboxyfluorescein (6-FAM) 5'-labeled reporter sequence-specific primer (2 min at 95 C, 20 s at 68 C and 10 min at 72 C) and these products were digested with 5U of HpaI (New England Biolabs) for 2h at 37 C. The fragments were purified using Qiaquick PCR columns (Qiagen), analyzed on an ABI 3130xL genetic analyzer (Applied Biosystems) with peak positions identified by using a set of X-rhodamine (ROX)-labeled MapMarker1000 molecular weight standards (BioVentures). The raw capillary electrophoresis data was processed using Attagraph software (Attagene).
Regarding `COC(=O)OC`, the outcome was inactive. Same read-out and setting: the value for `O=C(COc1ccc(Cl)cc1)N1CCN(Cc2ccc3c(c2)OCO3)CC1` was “inactive”; that for `CC(C)CCCCCCCOC(=O)c1ccc(C(=O)OCCCCCCCC(C)C)c(C(=O)OCCCCCCCC(C)C)c1` was “inactive”. Same read-out and setting: to `CCCCCCCCCC=O` belongs “inactive”; to `CNC[C@H](O)c1cccc(O)c1`, “inactive”. Still for that read-out and setting: the value for `Clc1ccc2c(c1)C(N1CCNCC1)=Nc1ccccc1O2` was “inactive”; that for `COc1cc(C)cc(O)c1` was “inactive”; that for `CCCCCCCCCOC(C)=O` was “inactive”. `CCCC/C=C\CCCCCCCCCC=O`: the result was inactive. `CC(=O)C(=O)O`: the result was inactive. Still for that read-out and setting: the value for `Cc1ccc(C=O)s1` was “inactive”. Same read-out and setting: the value for `CC(O)C(C)O` (stereo not given) was “inactive”; that for `OCC(CO)(CO)COCC(CO)(CO)CO` was “inactive”.

As to `OCCOCCOCCOCCO`, the outcome was inactive.

For the compound `NCCCCCCN`, the result was inactive. Same read-out and setting: the value for `Cc1c(N(C)C)c(=O)n(-c2ccccc2)n1C` was “inactive”; that for `C=CC[N+](C)(C)CC=C` was “inactive”. As for `Cc1ccc(Nc2ccc(O)c3c2C(=O)c2ccccc2C3=O)cc1`, the AC50 is 20.3 µM (active).

`CCCCCCCCCCCCN(CCCCCCCCCCCC)CCCCCCCCCCCC`: the result was inactive. The same measure, in the same setting: the value for `CCCCCCOC(=O)CC` was “inactive”. As to `O=C=NC1CCC(CC2CCC(N=C=O)CC2)CC1` (stereo not given), the AC50 was 76.9 µM (active).

`COc1ccc(O)cc1`: the result was inactive. Same read-out and setting: the value for `O=S(=O)(O)c1cccc2c(S(=O)(=O)O)cccc12` was “inactive”; that for `CCCCOCCOCCOCCOCCO` was “inactive”; that for `COc1ccc(Cl)cc1C` was “inactive”.

Take `CCN(CC)CCOC(=O)c1ccc(N)cc1`: the outcome was inactive. In the case of `Cc1ccc2n[nH]nc2c1`, the result was inactive.

`O=c1[nH]c(=O)n([C@H]2CCCO2)cc1F`: the outcome was inactive. Still for that read-out and setting: the value for `CC1(C)CCC(C)(C)c2cc(C(=O)Nc3ccc(C(=O)O)cc3)ccc21` was “inactive”; that for `CCCCCCCCCCCCSC` was “inactive”; that for `CCc1ccc(C=O)cc1` was “inactive”.

`O=C(O)CCCCCCCC(=O)O`: the result was inactive. Regarding `CC(C)(COC(=O)c1ccccc1)COC(=O)c1ccccc1`, the result was inactive. Same read-out and setting: the value for `NC(=O)Nc1ccc(Cl)cc1` was “inactive”; that for `CC1=CCC(O)(C(C)C)CC1` (stereo not given) was “inactive”. On the same count and under the same terms, to `O=[N+]([O-])c1ccc(Nc2ccc(Nc3ccccc3)c(S(=O)(=O)O)c2)c([N+](=O)[O-])c1` belongs “inactive”. As for `CC(C)=CCCC(C)=CCCC(C)=CCO`, the outcome was inactive. Still for that read-out and setting: to `C=C[Si](OCC)(OCC)OCC` belongs “inactive”; to `O=C1NC(=O)c2ccccc21`, “inactive”; to `Cc1ccc(C(=O)O)o1`, “inactive”.
